In the supplement of paper PMC10338343:
± gives the standard deviation.

Legend:
[1] = test system: MILI (PIWIL2) piRISC loaded with L1MC piRNA (26 nt); assay: pre-steady-state target cleavage rate (min^-1); guide: L1MC piRNA 5'p-UAACUAAAUACUAUGCAAGCUGUAGG; higher = faster piRNA-guided slicing of the target
Outline: (§1)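 Active affinity-purified piRISC (1 nM) loaded with one synthetic guide was mixed with a transcribed, DNA-blocked target RNA library (0.1 nM), with or without 500 nM GTSF1 partner protein, in HEPES–potassium acetate buffer at 33 °C for 0–8 or 0–960 min. Uncleaved targets were sequenced, normalised to depth and to weakly complementary targets, and pooled across three trials, with k3 capped at 0.0001 min^-1. The pre-steady-state cleavage rate was determined with a burst-and-steady-state fit.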

[2] = test system: EfPiwi piRISC loaded with L1MC piRNA (26 nt); assay: pre-steady-state target cleavage rate (min^-1); auxiliary factor: 500 nM Ephydatia muelleri Gtsf1; guide: L1MC piRNA 5'p-UAACUAAAUACUAUGCAAGCUGUAGG; MIWI and MILI are mouse PIWI proteins and EfPiwi is from a freshwater sponge; tags in brackets are library labels; higher = faster piRNA-guided slicing of the target
Outline: as §1

[3] = auxiliary factor: 500 nM mouse GTSF1
[4] = auxiliary factor: none (no GTSF1)

Row | Sequence | pre-steady-state target cleavage rate [1, 3] | pre-steady-state target cleavage rate [2] | pre-steady-state target cleavage rate [1, 4]
1 | UCCUGGAUGAGCUUGCAUAGUAUUUAGAUUA | 0.165 ± 0.048 | 0.00336 ± 0.002 | 
2 | UCCUGGAACAGCUUGCACUAGUAUUUAGUUA | 0.0388 ± 0.0091 | 0.00312 ± 0.0026 | 
3 | UCCUGCUACAGCAUGCAUAGUAUUUACUUA | 0.261 ± 0.041 | 0.0037 ± 0.0024 | 
4 | UCCUGGAACAGCUUGCUUAGUAUUUAGUAA | 0.238 ± 0.022 | 0.00393 ± 0.0022 | 
5 | UCCUGGAUGUGCUUGCAUAAUAUUUAGUUA | 0.158 ± 0.018 | 0.00327 ± 0.0027 | 
6 | UCCUGCUACAGCUUGCAAUAGUAUUUAGUUA | 0.0355 ± 0.0093 | 0.006 ± 0.0018 | 
7 | UCCUGGUACAGCUAGCAUAGUAUUUAGAUA | 0.0905 ± 0.022 | 0.00618 ± 0.0029 | 
8 | UCCUGCUACAGCUUGCAUAGGAUUUAGUUA | 0.00856 ± 0.0037 | 0.00356 ± 0.001 | 
9 | UCCUGCUACAGCUUGCAUAGAUUUUAGUAA | 0.0161 ± 0.0046 | 0.0033 ± 0.0022 | 
10 | UCCUGGAUCAGCUAGCAUAGUAUUUAGAAA | 0.139 ± 0.016 | 0.0036 ± 0.0022 | 
11 | UCCUGGUACACCUUGCAUAGUAUUUAGAUA | 0.0475 ± 0.016 | 0.00278 ± 0.0024 | 
12 | UCCUGCUACAGCUUGCAUAGUUUUUAGAUA | 0.0373 ± 0.011 | 0.00319 ± 0.0018 | 
13 | UCCUGGUACAGCUUGCAUAGUAUAUAGUAA | 0.173 ± 0.034 | 0.00335 ± 0.0022 | 
14 | UCCUGCUACAGCUUGCACUAGUAUUUAGUUA | 0.0609 ± 0.015 | 0.00557 ± 0.0023 | 
15 | UCCUGGAUCAGCAUGCAUAGUAUUUACAAA | 0.0991 ± 0.019 | 0.00615 ± 0.0038 | 
16 | UCCUGGUAGAGCUUGCAUAGUAUUUAGAAA | 0.128 ± 0.028 | 0.00392 ± 0.0022 | 
17 | UCCUGCUACAGCUUGCAAAGUUUUUAGUUA | 0.0201 ± 0.0069 | 0.00207 ± 0.002 | 
18 | UCCUGCUACAGCUAGCAUAGUAUUAAGUUA | 0.3 ± 0.032 | 0.00662 ± 0.0026 | 
19 | UCCUGGAACAGCUUGCAUAGUAUUGAGUUA | 0.172 ± 0.029 | 0.00624 ± 0.0022 | 
20 | UCCUGCUACAGGUUCCAUAGUAUUUAGUUA | 0.00943 ± 0.0066 | 0.00222 ± 0.0021 | 
21 | UCCUCCUACAGCUUGCAUAGUAUUUUCAAA | 0.232 ± 0.044 | 0.00383 ± 0.0027 | 
22 | UCCUCCUACACCUUGCAUAGUAUUUAGAAA | 0.226 ± 0.05 | 0.00377 ± 0.0021 | 
23 | UCCUGGAUGUGCAAGCAUAGUAUUUAGAAA | 0.0135 ± 0.0052 | 0.00423 ± 0.0039 | 
24 | UCCUGCUACAGCUUGCAUAGUAUUUUCAUA | 0.151 ± 0.044 | 0.00529 ± 0.0027 | 
25 | UCCUCCUACAGCUUGCAGUAGUAUUUAGUUA | 0.0101 ± 0.0053 | 0.00539 ± 0.0033 | 
26 | UCCUGCUACAGCUUGCAAAGUAUAUAGUUA | 0.0886 ± 0.016 | 0.00379 ± 0.0026 | 
27 | UCCUCCAACAGCUUGCAUAGUAUUUACAAA | 0.113 ± 0.022 | 0.00355 ± 0.0024 | 

Row | Sequence | pre-steady-state target cleavage rate [1, 3] | pre-steady-state target cleavage rate [2] | pre-steady-state target cleavage rate [1, 4]
28 | UCCUGGAUCAGCUUGCAUAGAAUUUAGAUA | 0.0147 ± 0.0059 | 0.0036 ± 0.0019 | 
29 | UCCUGCUACAGCUUGCAUAUGUAUUUAGUUA | 0.0123 ± 0.0069 | 0.00294 ± 0.0023 | 
30 | UCCUGGUACAGCUUGCAUAGUAUUUACAUA | 0.0411 ± 0.014 | 0.0038 ± 0.0029 | 
31 | UCCUCCUACACGUUGCAUAGUAUUUAGAAA | 0.161 ± 0.029 | 0.00396 ± 0.003 | 
32 | UCCUGGAACAGCUUGCAUAGCAUUUAGUUA | 0.0886 ± 0.013 | 0.00399 ± 0.0015 | 
33 | UCCUGGAACAGCUUGCAUAGAAUUUAGAUA | 0.0527 ± 0.018 | 0.00187 ± 0.0015 | 
34 | UCCUGGUACUGCUUGCAUAGUAUUUAGUAA | 0.0986 ± 0.018 | 0.00428 ± 0.0018 | 
35 | UCCUGCUACAUGCUUGCAUAGUAUUUAGUUA | 0.0998 ± 0.021 | 0.00438 ± 0.002 | 
36 | UCCUCCUACAGGUUCCAUAGUAUUUAGUUA | 0.0813 ± 0.027 | 0.0023 ± 0.0012 | 
37 | UCCUGGAUGAGCUUGCAUAGUAUUUAGAAA | 0.119 ± 0.03 | 0.00648 ± 0.0025 | 
38 | UCCUGCUACAGCUUGCAUAGUAUUUCGUUA | 0.132 ± 0.033 | 0.00379 ± 0.0018 | 
39 | UCCUGCUACAGCUUGCAUAGUAUUUAGUAUA | 0.292 ± 0.044 | 0.00675 ± 0.0019 | 
40 | UCCUGCUACAGCUUGCAUAGUUUAUAGUUA | 0.0528 ± 0.017 | 0.00312 ± 0.0027 | 
41 | UCCUGGAUGUGCUUGUCAUAGUAUUUAGUUA | 0.0294 ± 0.0075 | 0.00492 ± 0.0031 | 
42 | UCCUGGAACAGCUUGCAUAGUAAUUUGUUA | 0.0687 ± 0.013 | 0.0032 ± 0.002 | 
43 | UCCUGGAUGUCCUUGCAUAGUAUUUAGAAA | 0.0838 ± 0.021 | 0.00278 ± 0.0022 | 
44 | UCCUGCUACAGCUUGCAUAGUAUAAAGAAA | 0.0621 ± 0.021 | 0.00337 ± 0.0023 | 
45 | UCCUGGAUGUCGAACGUUAGUAUUUUCAAA [g6:g13:cont:t1A] |  | < 0.0001 | < 0.0001
46 | UCCUGGAUGUGCUUCCAUAGUAUUUAGUUA | 0.0271 ± 0.0077 | 0.00277 ± 0.0019 | 
47 | UCCUCCUACAGCUUGCUUAGAAUUUAGUUA | 0.0487 ± 0.011 | 0.00419 ± 0.002 | 
48 | UCCUGCUAAAGCUUGCAUAGUAUUUAGUUA | 0.177 ± 0.035 | 0.00411 ± 0.0014 | 
49 | UCCUGCUACAGCUUGCAAAGUAUUUACAAA | 0.0731 ± 0.018 | 0.00394 ± 0.0025 | 
50 | UCCUGGUACAGCUUGCAUUGUAUUUAGAAA | 0.0202 ± 0.0075 | 0.00329 ± 0.0019 | 
51 | UCCUGCUAGAGCUUGCAUAGUUUUUAGUUA | 0.0598 ± 0.012 | 0.00419 ± 0.0013 | 
52 | UCCUGGAACAGCUUGCAUAGGUAUUUAGUUA |  | 0.00262 ± 0.0026 | 0.00517 ± 0.0026
53 | UCCUGCUACACCUUGCAUAGUAUUUAGAUA | 0.112 ± 0.032 | 0.00254 ± 0.0016 | 
54 | UCCUGCUACAGCUUGCUUAGUAUUUAGAUA | 0.0729 ± 0.015 | 0.00495 ± 0.0028 | 
